# Screening results as filed in PubChem BioAssay.
# RXFP1 antag: antagonists of human relaxin receptor RXFP1; hit rate 0.59% among 350,000; AID 1259400; HEK293-RXFP1, relaxin-stimulated cAMP HTRF, 30 min; active compounds read low; activity change, negative = inhibition, % at 57.5 µM; Q9HBX9;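 active means activity change of -60% or lower, but not beyond a set lower limit; inconclusive means change between -60% and -40%, or beyond the set limit; inactive means change above -40%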; further: on the % scale 0 is the no-effect control and ±100 the full control effect
# Target sequence (Q9HBX9 whole entry, looked up): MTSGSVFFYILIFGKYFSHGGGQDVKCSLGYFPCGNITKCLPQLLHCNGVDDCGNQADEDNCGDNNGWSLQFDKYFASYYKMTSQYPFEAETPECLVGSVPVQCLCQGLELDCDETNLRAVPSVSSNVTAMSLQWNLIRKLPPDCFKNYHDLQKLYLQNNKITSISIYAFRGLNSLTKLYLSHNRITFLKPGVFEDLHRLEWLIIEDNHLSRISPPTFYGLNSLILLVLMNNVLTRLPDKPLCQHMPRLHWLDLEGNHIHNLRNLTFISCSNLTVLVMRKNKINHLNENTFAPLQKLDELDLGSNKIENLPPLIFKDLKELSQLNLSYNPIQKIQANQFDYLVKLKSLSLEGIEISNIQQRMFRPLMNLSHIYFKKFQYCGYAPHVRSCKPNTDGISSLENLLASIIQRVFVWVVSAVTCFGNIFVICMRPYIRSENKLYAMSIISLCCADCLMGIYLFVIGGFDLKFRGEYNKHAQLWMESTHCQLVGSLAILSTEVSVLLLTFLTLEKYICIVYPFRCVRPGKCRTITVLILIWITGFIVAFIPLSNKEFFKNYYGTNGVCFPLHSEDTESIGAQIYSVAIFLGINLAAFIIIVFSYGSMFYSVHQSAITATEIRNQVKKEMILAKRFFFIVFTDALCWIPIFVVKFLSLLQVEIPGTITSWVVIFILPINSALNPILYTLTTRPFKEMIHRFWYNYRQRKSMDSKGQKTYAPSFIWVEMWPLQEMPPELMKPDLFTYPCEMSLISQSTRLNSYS
# gsp ag: agonists of gsp mutant (McCune-Albright syndrome) | gsp mutant cells, cAMP HTRF, 30 min | Potency, µM (series often up to 76.9 µM), for inactives: at the top dose activation (cAMP increase), usual class: activators | hit rate 0.13% among 340,000; active means well fitted activation curve with a large enough effect; inconclusive means small, poorly fitted or top-dose-only effect, or another doubt; inactive means no such curve, though single readings can be large or run the other way; cell line not stated here;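 further: phosphodiesterase inhibitor Ro 20-1724 added with compounds to block cAMP breakdown; potency means the concentration at half of the fitted maximal effect; nearly all actives have a fitted effect of over 60% in size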
#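 Cells stably selected in G418 were plated at 2000/well, grown 16-24 hr, then given compounds in DMSO with the PDE inhibitor […] (300 uM solution added) for 30 min at 37C; cAMP was read by HTRF.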
# Akt phos inh: inhibitors of Akt phosphorylation; Neuro2A IGF-stimulated pAkt S473 HTRF, 20 min; active compounds read low; hit rate 0.32% among 360,000; activity change, % for hits at 50 µM; in the data active means activity change below about -80%; inconclusive means mostly about -51% to -80%; further: on the % scale 0 is the no-effect control and ±100 the full control effect
#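 Neuro2A cells in DMEM with 0.5% FBS, overnight at 37 deg C, given compound at single 50 µM final, then IGF (6 nM final) for 20 min at 37 deg C. Lysed; phospho-Akt Ser473 by HTRF after 24 h, 665/615 ratio.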
# RXFP1 ag: activates the human relaxin receptor RXFP1; hit rate 0.3% among 370,000; HEK293T-RXFP1 cAMP TR-FRET, 30 min; response scale: percent of porcine relaxin response, buffer zero; Q9HBX9; Potency, µM (titrated, usually from 57.5 µM), without a hit: top-dose activation, hits mostly activators; AID 2676; active means well fitted activation curve with a large enough effect; inconclusive means small, poorly fitted or top-dose-only effect; further: potency means the concentration at half of the fitted maximal effect; on the % scale 0 is the no-effect control and ±100 the full control effect; nearly all actives have a fitted effect of over 60% in size
#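 cAMP rise read by TR-FRET after 30 min, 37C compound exposure (up to 58 uM) in RXFP1-transfected HEK293 cells with Ro 20174 present. EC50 from Hill-equation fits, with 29 nM porcine relaxin as 100% and buffer as basal.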
# gsp antagonist: antagonists of gsp mutant (McCune-Albright syndrome). hit rate 0.4% among 340,000. Potency, µM (doses to about 76.9 µM), for the others: top-dose activity change, negative = inhibition, hits mostly inhibitors. gsp-mutant cells, cAMP HTRF, 30 min; calls by dose curve; cell line not stated here;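 further: intracellular cAMP measured with PDE inhibitor Ro 20-1724 present during compound exposure; potency means the concentration at half of the fitted maximal effect; on the % scale 0 is the no-effect control and ±100 the full control effect; nearly all actives have a fitted effect of over 65% in size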
#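 HTRF cAMP measurement after 30 min RT detection following 30 min, 37C compound treatment alongside […] (added as 300 uM solution) in G418-selected cells seeded at 2000/well and grown 16–24 h.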
# * = called active by the depositor; i = inactive; ? = inconclusive; . = no result shown; [ ] = another dose, or the depositor's remark. Rows were chosen to be rich in hits. Some 1.3% of all compounds tested hit in one or more screens of this group.
SMILES,RXFP1 antag,gsp ag,Akt phos inh,RXFP1 ag,gsp antagonist
C=CCNC(=O)c1ccccc1NC(=O)c1ccc(Cl)c(S(=O)(=O)Nc2ccccc2)c1,7.3,20.2%,-88.4%*,3.0%,-11.1%
O=C(/C=C/Nc1ccccc1)c1ccccc1,3.0,?,.,2.1%,-4.1%
CN1CCN(c2nc3c(c(=O)n(C)c(=O)n3C)n2CC(=O)C23CC4CC(CC(C4)C2)C3)CC1,3.7,?,-82.3%*,10.1%,8.7%
Cc1ccc(NC(=O)c2nnn(CC(=O)Nc3ccc(C)c(Cl)c3)c2N)c(C)c1,4.3,.,.,4.1%,.
O=C(C1CC1)N1N=C(c2ccncc2)CC1(O)C(F)(F)F (stereo not given),-62.5*,-19.6%,i,0.0%,-1.4%
CC(C)=C1C2CCC1C(C(=O)Nc1sc(C)c(-c3ccc(C(C)C)cc3)c1C(N)=O)C2C(=O)O (stereo not given),-3.2,-0.2%,i,0.0%,31.6µM*
COc1ccccc1NC(=O)c1ccccc1NS(=O)(=O)c1cccs1,10.1,14.6%,i,0.4%,-9.6%
Cc1ccc(S(=O)(=O)N(CC(=O)Nc2ccccc2C(=O)O)c2ccc(Cl)cc2)cc1,-76.3*,3.2%[15.4 µM],i,4.1%,?
CCOC(=O)c1ccc(NC(=O)CC2OCCN(CC)C2=O)cc1 (stereo not given),0.1,2.2%,-117.8%*,1.2%,-0.7%
NCc1ccccc1Sc1ccccc1CO,-16.4,.,.,.,.
Cc1cc(C)c2c(=O)n(CC(=O)Nc3ccc(Cl)cc3)sc2n1,-25.6,?,i,1.1%,-10.7%
O=C(Nc1ccccc1)c1ccc(=O)n(Cc2ccc(F)c(F)c2)c1,-61.9*,-2.4%,i,-0.6%,-11.1%
CCOc1ccc(NC(=O)Cc2csc(COc3cccc(C)c3)n2)cc1,5.0,.,.,0.3%,.
O=C(NCCc1ccccc1)c1ccc2nc(-c3ccco3)c(-c3ccco3)nc2c1,-6.1,13.1%,i,1.6%,2.5%
CCC(Oc1ccc(F)cc1)C(=O)Nc1nc2c(s1)CCCC2 (stereo not given),-117.1*,.,.,1.5%,.
O=C(C=C=Nc1ccccc1)C(=O)N=C=Cc1ccccc1,-61.5*,17.6%[15.4 µM],i,-2.0%,-12.5%
COc1ccccc1C(=O)N1CCC(c2noc(-c3ccc(S(=O)(=O)N4CCCC4)cc3)n2)CC1,?,.,.,-1.8%,.
CCc1cc(/C(Cc2cscn2)=N\O)c(O)cc1O,4.7,8.2%,i,0.8%,12.1%
Cc1ccc(OCc2nnc(NC(=O)c3cccnc3)s2)cc1,-1.5,-1.0%,i,0.0%,7.94µM*
COc1ccc(C(=O)/C=C/C(=O)N(CC(=O)NC2CCCCC2)Cc2ccccc2)c(O)c1,-64.2*,-5.5%,i,-1.4%,-2.2%
COc1ccc(C(=O)NCC(=O)N=Nc2c(O)n(Cc3ccccc3)c3ccccc23)cc1OC,?,10.0%[15.4 µM],i,-1.3%,11.2µM*
O=C(NCCCN1CCCCCC1)c1ccc2c(c1)NC(=O)C(N1CCOCC1)S2 (stereo not given),0.3,3.2%,i,-1.8%,4.6%
Cc1ccc(C(=O)Nc2ccc3c(c2)C(=O)N(C)C3=O)c(C)c1,.,35.5µM*,i,6.2%,7.8%
CCN(CC)c1ccc(C2C(C(N)=O)=C(C)Nc3nc(SCc4ccccc4Cl)nn32)cc1 (stereo not given),.,.,.,-0.3%,.
CC1=C(C(=O)OC(C)C)C(c2cccnc2)C2=C(CC(C)(C)CC2=O)N1 (stereo not given),-8.0,11.4%,i,1.5%,3.0%
SMILES,RXFP1 antag,gsp ag,Akt phos inh,RXFP1 ag,gsp antagonist
CCc1ccccc1NC(=O)CSc1ncccc1C(=O)O,-3.9,.,.,0.4%,.
CC(C)N(C(=O)c1cc2c(Cl)nc3ccccc3c2s1)C1CCCCC1,.,.,.,-3.6%,.
CCOC(=O)N1CCC(n2c(SCC(=O)Nc3nccs3)nc3ccsc3c2=O)CC1,-4.9,-8.8%,-80.7%*,2.2%,-11.0%
O=C(O)C1CCC(Cn2c(SCc3cc(=O)n4cc(Br)ccc4n3)nc3ccsc3c2=O)CC1 (stereo not given),-3.5,20.8%[15.4 µM],i,8.91µM*,.
Cc1ccc(S(=O)(=O)c2cc3c(=O)n4cccc(C)c4nc3n(C3CCCCC3)c2=N)cc1,-5.1,-1.5%,i,-1.1%,4.5%
CC(=O)c1c(C)[nH]c(C(=O)CSc2nc3ccccc3n2C)c1C,-7.2,-37.5%,-85.0%*,0.3%,?
COc1cc(C)ccc1OCCSc1nc2ccc(NC(=O)c3ccco3)cc2s1,.,.,.,-0.3%,.
CCN1CCN(c2cc(C)c3cc(NC(=O)/C=C/c4cccc(Cl)c4)ccc3n2)CC1,7.7,.,.,-1.2%,.
O=C(NCC(c1ccco1)N1CCc2ccccc21)C(=O)Nc1ccccc1 (stereo not given),-66.0*,6.8%[15.4 µM],i,-0.2%,1.7%
Cn1c(N)c(C(=O)COC(=O)C2CCC(C(C)(C)C)CC2)c(=O)n(C)c1=O (stereo not given),0.6,?,-107.7%*,7.4%,-8.8%
Cc1ccc2c(c1)c1c(c(=O)n(-c3cccc(Cl)c3)c(=O)n1CC(=O)N1CCCC1)n2C,.,.,.,3.3%,.
CCc1ccc(-n2nc(CO)c(C(=O)NC)n2)cc1,-7.6,.,.,0.2%,.
O=C(NCc1cccs1)N[C@@H](Cc1ccccc1)C(=O)O,-5.2,-30.5%,i,1.5%,1.1%
C=CCn1c(=O)[nH]c2cc(C(=O)N3CC=C(c4ccccc4)CC3)ccc2c1=O,-72.3*,-19.6%,i,1.2%,-24.6%
Cc1cccc(C(=O)Nc2sc(C(=O)N3CCCC3)c(C)c2C#N)c1,1.1,7.3%,i,2.3%,31.6µM*
CC(Oc1cccnc1[N+](=O)[O-])C(=O)Nc1cccc(Cl)c1 (stereo not given),-96.9*,-4.2%,i,1.7%,-21.2%
O=[N+]([O-])c1ccc2nc(-c3ccc(Cl)cc3)[nH]c2c1,-29.7,-4.9%,i,0.2%,35.5µM*
Cc1ccc(C(=O)c2c(C)oc3c2C(=O)C(=O)c2ccccc2-3)cc1,-36.4,7.8%,i,2.0%,-5.3%[15.4 µM]
CCC(C)NC(=O)C1CCN(C(=O)c2ccc(-n3ccc4ccccc43)s2)CC1 (stereo not given),-1.5,.,.,?,.
C/C(N)=C(/C#N)C(=O)CSc1nn(-c2ccc(Cl)cc2)c(=S)s1,-4.8,-8.6%,i,10.3%,50.1µM*
CN(CC(=O)Nc1ccc(F)cc1)C(=O)COC(=O)c1ccccc1,-7.0,-2.5%[15.4 µM],i,0.1%,8.5%
CCOc1ccccc1NC(=O)N1CC(C)Oc2ccc(Cl)cc21 (stereo not given),-82.9*,.,.,1.1%,.
Nc1c(C(=O)NCc2ccccc2)nnn1Cc1cccc(Br)c1,-1.6,.,.,22.1%,.
O=C1S/C(=C\C=C\c2ccco2)C(=O)N1c1ccccc1,?,27.9%[15.4 µM],i,0.2%,-11.5%
Cc1[nH]c2ccccc2c1SCCNC(=O)c1ccc(Br)o1,-82.0*,5.8%,i,-2.1%,-18.7%
CSc1nc(N)nc(SCC(=O)Nc2cccc(F)c2)c1C#N,-5.9,-1.5%,i,16.1%,28.2µM*
COc1ccc(NC2=NCCC(=O)N2Cc2cccs2)cc1,3.6,-6.7%,-111.3%*,1.4%,2.4%
